This passage reports growth results from PubChem BioAssay (NCI).

Compounds without any hit were thinned out: in the full panel of roughly 83,000, 20% have a hit.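 48-hour exposure, single concentration, 96-well plates; percent growth endpoint where 0 means no net growth. Active: below 10.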 Unmarked numbers belong to inactive results. The source made the active and inactive calls.

Some test systems named below: NCI-H23 lung; NCI-H226 lung; NCI-H322M lung; HOP-62 NSCLC; NCI-H460 lung; HOP-92 NSCLC; NCI-H522 lung; A549/ATCC NSCLC; 786-0 renal; COLO 205 colon.
What all share (experiment): NCI-60 one-dose screen, 48 h (100 = growth as untreated, 0 = no growth, -100 = all killed)
Settings in all cases: 10 µM unless noted

Turning to `O=C1C2=C(C(=O)c3c(O)ccc(O)c31)N(c1ccc(N3CCOCC3)nc1)Cc1ccccc1O2`, the growth is -33.8% (active) in the assay with NCI-H23 lung; 0% (active) in the assay on NCI-H226 lung; -14.6% (active) with NCI-H322M lung; -13% (active) in the assay with HOP-62 NSCLC; -32.6% (active) with NCI-H460 lung; -66.1% (active) in the assay on HOP-92 NSCLC. In addition, the growth in the assay on NCI-H522 lung is -47.3% (active); in the assay on A549/ATCC NSCLC it was -23.2% (active); in the assay on 786-0 renal, -83.7% (active); with COLO 205 colon it was -67.5% (active).

In the case of `CN1CCN(Cc2ccc(NC(=O)c3cccc(C#Cc4cnc(N)c5ncccc45)c3F)cc2C(F)(F)F)CC1`, the growth was 61.4% with NCI-H23 lung; 19.3% with NCI-H226 lung; 46.7% with NCI-H322M lung; 49.4% with HOP-62 NSCLC; -71.8% (active) with NCI-H460 lung; 26.5% in the assay on HOP-92 NSCLC. Further, the growth was -9.1% (active) with NCI-H522 lung, 38.2% in the assay on A549/ATCC NSCLC, -88.2% (active) in the assay on 786-0 renal and 42.5% in the assay with COLO 205 colon.

As to `COc1ccc(C2C3CCc4ccccc4C3=NN2C(=O)c2cc(OC)c(OC)c(OC)c2)cc1O` (stereo not given), the growth with NCI-H23 lung was 98%; in the assay with NCI-H226 lung, 89.1%; with NCI-H322M lung, 86.2%; in the assay on HOP-62 NSCLC it was 92.8%; in the assay on NCI-H460 lung, 108%; in the assay on HOP-92 NSCLC, 84.2%. The growth was 81.8% in the assay with NCI-H522 lung, 102% with A549/ATCC NSCLC, 106% in the assay with 786-0 renal and 113% in the assay on COLO 205 colon.

With `COc1ccc2c(c1)CCCC21C(=O)Nc2ccccc21` (stereo not given), the growth is 101% in the assay on NCI-H23 lung; 102% in the assay on NCI-H226 lung; 91.6% with NCI-H322M lung; 96.5% in the assay on HOP-62 NSCLC; 115% in the assay on NCI-H460 lung; 99.3% with HOP-92 NSCLC. Further, the growth in the assay on NCI-H522 lung is 83.2%; in the assay on A549/ATCC NSCLC it was 95.2%; with 786-0 renal, 99.3%; in the assay on COLO 205 colon, 108%.

`COc1ccc([C@@H]2[C@@H](Cl)C(=O)N2c2cc(OC)c(OC)c(OC)c2)cc1C`: the growth in the assay with NCI-H23 lung was 25.3%; in the assay with NCI-H226 lung it was 53.9%; in the assay on NCI-H322M lung it was 35.3%; with HOP-62 NSCLC, 23.3%; in the assay with NCI-H460 lung, 9.34% (active); with HOP-92 NSCLC it was 76%. Besides, the growth in the assay with NCI-H522 lung is 10.2%; in the assay on A549/ATCC NSCLC, 23.6%; in the assay with 786-0 renal, 7.98% (active); in the assay on COLO 205 colon, -57% (active).

As for `Cc1ccc2oc(=O)cc(-c3nc4ccc([N+](=O)[O-])cc4[nH]3)c2c1`, the growth in the assay with NCI-H23 lung was 43.9%; with NCI-H226 lung, 66.6%; with NCI-H322M lung, 80.5%; in the assay on HOP-62 NSCLC, 72%; in the assay on NCI-H460 lung it was 47.1%; in the assay on HOP-92 NSCLC it was 52.7%. In addition, the growth in the assay with NCI-H522 lung is 36%; in the assay on A549/ATCC NSCLC, 35.2%; in the assay with 786-0 renal, 40.6%; in the assay with COLO 205 colon it was 67.8%.

In the case of `CN1CCN(Cc2ccc(NC(=O)c3cncc(C#Cc4ncc5ccccn45)c3)cc2C(F)(F)F)CC1`, the growth was 9.22% (active) in the assay with NCI-H23 lung; -8.28% (active) in the assay with NCI-H226 lung; 33.3% in the assay on NCI-H322M lung; 16.4% in the assay on HOP-62 NSCLC; 5.79% (active) in the assay with NCI-H460 lung; -1.18% (active) in the assay on HOP-92 NSCLC. Besides, the growth is 18.4% with NCI-H522 lung, 7.74% (active) in the assay with A549/ATCC NSCLC, 3.06% (active) in the assay with 786-0 renal and -26.5% (active) in the assay on COLO 205 colon.

Take `Cn1nc(C(F)(F)F)cc1-c1c[nH]c(OCc2ccc(Cl)cc2)c(-c2ccc(Cl)c(C(F)(F)F)c2)c1=O`: the growth is 3.29% (active) in the assay with NCI-H23 lung; -17.3% (active) in the assay with NCI-H226 lung; 8.32% (active) in the assay on NCI-H322M lung; -25% (active) in the assay with HOP-62 NSCLC; 2.53% (active) in the assay with NCI-H460 lung; -22.6% (active) in the assay on HOP-92 NSCLC. In addition, the growth in the assay with NCI-H522 lung was -1.66% (active); in the assay with A549/ATCC NSCLC, 13.4%; in the assay on 786-0 renal, 3.83% (active); in the assay on COLO 205 colon, -31% (active).

For the molecule `Cc1ccc(-c2nc3ccccc3c(=O)n2/N=C/c2cccc3ccccc23)cc1`, the growth is 77.6% in the assay with NCI-H23 lung; 79.2% in the assay on NCI-H226 lung; 54.7% with NCI-H322M lung; 83.1% in the assay with HOP-62 NSCLC; 69.1% in the assay on NCI-H460 lung; 74.2% with HOP-92 NSCLC. The growth with NCI-H522 lung was 53.4%; in the assay with A549/ATCC NSCLC it was 80.1%; with 786-0 renal, 87.3%; with COLO 205 colon, 73.8%.

As to `COc1cc2c(cc1C)NC(=O)/C2=C\c1c[nH]c2ccccc12`, the growth in the assay with NCI-H23 lung was 79.9%; in the assay with NCI-H226 lung, 84%; with NCI-H322M lung, 65.8%; in the assay with HOP-62 NSCLC it was 75.2%; in the assay on NCI-H460 lung it was 40.6%; in the assay with HOP-92 NSCLC it was 50.1%. Moreover, the growth with NCI-H522 lung was 54.7%; in the assay on A549/ATCC NSCLC it was 52.5%; with 786-0 renal, 65.4%; in the assay with COLO 205 colon, 91.1%.

Regarding `COc1cc2nccc(Oc3ccc(NC(=O)C4(C(=O)Nc5ccc(F)cc5)CC4)cc3)c2cc1Oc1ccc(N)cn1`, the growth was 49.3% with NCI-H23 lung; 36.5% in the assay with NCI-H226 lung; 49.4% in the assay with NCI-H322M lung; 51.2% with HOP-62 NSCLC; 31% in the assay with NCI-H460 lung; -11.5% (active) in the assay on HOP-92 NSCLC. In addition, the growth with NCI-H522 lung is 51.3%; in the assay on A549/ATCC NSCLC, 22.7%; in the assay on 786-0 renal, 39.1%; with COLO 205 colon, 8.91% (active).

In the case of `O=C1OCC2=C1C(c1ccc(Cl)c(Cl)c1)c1cc3c(cc1N2CCO)CCC3` (stereo not given), the growth with NCI-H23 lung was 31.5%; with NCI-H226 lung it was 24%; with NCI-H322M lung it was 42%; with HOP-62 NSCLC it was 38.9%; in the assay with NCI-H460 lung, 5.49% (active); with HOP-92 NSCLC, 82%. Moreover, the growth in the assay on NCI-H522 lung is -14.8% (active); in the assay on A549/ATCC NSCLC, 21.6%; with 786-0 renal it was 27.5%; in the assay on COLO 205 colon, 6.1% (active).

As to `COc1ccc2nc(NC(=O)/C(=C/c3cc(OC)c(OC)c(OC)c3)c3ccc(OC)c(OC)c3)sc2c1`, the growth in the assay with NCI-H23 lung is 93.2%; with NCI-H226 lung, 80.2%; in the assay on NCI-H322M lung it was 82.5%; with HOP-62 NSCLC, 87.8%; in the assay with NCI-H460 lung it was 111%; with HOP-92 NSCLC, 74.3%. The growth in the assay on NCI-H522 lung was 78.1%; in the assay on A549/ATCC NSCLC, 85.6%; with 786-0 renal it was 100%; in the assay on COLO 205 colon, 104%.

On to `COC(=O)c1cc(Cl)cc([N+](=O)[O-])c1O`, for which the growth is 111% in the assay on NCI-H23 lung; 97.9% in the assay on NCI-H226 lung; 115% with NCI-H322M lung; 104% in the assay with HOP-62 NSCLC; 116% with NCI-H460 lung; 83.8% in the assay with HOP-92 NSCLC. For the same molecule, the growth was 99.5% in the assay on NCI-H522 lung, 105% in the assay with A549/ATCC NSCLC, 108% with 786-0 renal and 115% in the assay with COLO 205 colon.
